DRD3 agonist = qHTS of D3 Dopamine Receptor Agonist: qHTS; D3R DiscoveRx beta-arrestin cells, luminescence, 90 min; max activation, %; hit rate 0.58% among 410,000; in the data active = max activation above about 30%; note: 0% is about no effect
Target sequence (P35462 whole entry, looked up): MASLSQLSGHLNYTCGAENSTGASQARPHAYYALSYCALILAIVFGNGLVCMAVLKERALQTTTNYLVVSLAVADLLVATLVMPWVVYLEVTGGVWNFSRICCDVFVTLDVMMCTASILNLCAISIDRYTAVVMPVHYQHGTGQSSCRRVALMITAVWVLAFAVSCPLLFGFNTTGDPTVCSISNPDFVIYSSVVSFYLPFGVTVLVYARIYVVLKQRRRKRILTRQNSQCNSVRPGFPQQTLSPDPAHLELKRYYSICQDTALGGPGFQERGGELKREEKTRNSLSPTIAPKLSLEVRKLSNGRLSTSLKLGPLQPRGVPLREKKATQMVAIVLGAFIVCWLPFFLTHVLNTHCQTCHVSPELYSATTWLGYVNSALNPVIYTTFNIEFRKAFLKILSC
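Cells at 1500/well, incubated overnight, then treated with pinned compounds (dopamine as control) for 90 min at 37 degrees C. DiscoveRx reagent added for 30 - 60 minutes at room temperature; luminescence read.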
TSHR antag = Antagonists of the Thyroid Stimulating Hormone Receptor: HTS campaign; hit rate 0.2% among 330,000; Thyrotropin receptor (Homo sapiens), P16473; activity change, negative = inhibition, % at 11.5 µM; AID 504810, 2011; TSHR-expressing cells, TSH-stimulated cAMP HTRF, 2 h; hits give low values;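 active = activity change below a set negative limit, meaning inhibition stronger than a set level, cut at about -70% in these data; inconclusive = activity change between two set negative limits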; note: % is set by controls: 0 for no effect and ±100 for the full control effect
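Antagonism was scored as loss of TSH-driven cAMP in TSHR cells, stimulated with 4nM TSH (EC80) for 2 hours at 37 deg C and detected by homogeneous HTRF competition immunoassay.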
D3 antag = qHTS of D3 Dopamine Receptor Antagonist: qHTS; D3R cells, DiscoveRx beta-arrestin luminescence, antagonist mode; hits give low values; max response, negative = inhibition, %; AID 652054, 2013; hit rate 2.5% among 360,000; in the data active = max response below about -50%; inconclusive = no clear call, values can overlap the other calls; note: % is set by controls: 0 for no effect and ±100 for the full control effect
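Cells expressing the human receptor were seeded at 1500 cells/well, incubated overnight at 37 degrees C in 5% CO2, then exposed to library compounds with dopamine controls for 90 minutes at 37 degrees C before luminescent detection.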
B2AR arrestin = qHTS assay of beta-arrestin-biased ligands of beta2-adrenergic receptor; beta-arrestin recruitment to beta2AR, cell-based reporter; Potency, µM (highest dose often 46.1 µM), for inactives: at the highest dose activation, actives largely listed as activators; hit rate 0.02% among 330,000; AID 492947, 2010; active = well fitted activation curve with a large enough effect; inconclusive = small, poorly fitted or top-dose-only effect;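 note: potency is the fitted concentration of half-maximal effect; 0% = DMSO controls and full agonism = EC100 isoproterenol or metaproterenol; nearly all actives have a fitted effect of over 65% in size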
An asterisk follows results filed as active; u = inconclusive; x = no result given. An excerpt weighted towards active compounds, which were near 2.9% of everything screened.

SMILES | DRD3 agonist | TSHR antag | D3 antag | B2AR arrestin
Cc1ccccc1OCCN1CCC(Cc2ccccc2)CC1 | -13 | 9 | -91* | 0%
COc1ccc(-c2cc(C(F)(F)F)n3nc(C(=O)Nc4sc5c(c4C#N)CCC(C)C5)cc3n2)cc1OC (centres undefined) | -1 | x | x | x
COc1ccccc1NC(=O)N1CCOc2ccccc21 | 1 | x | x | x
O=C(C1CCN(S(=O)(=O)c2cccc3nsnc23)CC1)N1CCc2ccccc21 | -4 | -13 | -3 | -2%
CN(C)CCNC(=O)c1ccc2c(=O)n(Cc3ccc(Cl)cc3)c(=S)[nH]c2c1 | 1 | -6 | -58* | -1%
COc1ccccc1C1CCN(Cc2c(C)[nH]c3ccccc23)CC1 | -18 | 13 | -89* | 0%
CC(C)c1ccc(NC(=O)CSc2nc(=O)n(Cc3ccccn3)c3c2CCC3)cc1 | -7 | x | x | x
O=C(C[n+]1ccccc1)N/N=C/c1cc(Br)ccc1O | -2 | 7 | -89* | 0%
Cc1cccc2c1-c1sc(C(=O)NCCCN3CCCC(C)C3)cc1CO2 (centres undefined) | -10 | -75* | -76* | 0%
CN(C)C(=O)c1ccc(NC(=O)Cn2nnnc2-c2ccccc2F)cc1 | 6 | x | x | x
COc1ccc(CN2CCC(=O)N([C@H](CO)Cc3ccccc3)CC2)cc1 | -23 | 7 | -28 | -1%
COc1ccccc1NC(=O)c1cc2cc3ccc(OC)c(Cl)c3nc2s1 | -5 | x | x | x
Cc1ccc(-c2csc3ncnc(N4CCc5ccccc5C4)c23)cc1 | 25 | -41 | 18 | -1%
COc1cc(-c2ccc3sc(-c4ccsc4)c(C#CCO)c3c2)cc(OC)c1OC | 50* | -38 | 51 | 0%
Cc1ccc(OCc2cc(=O)n3c4c(sc3n2)CCCC4)c(C)c1 | 0 | x | x | x
Cc1ccc(CCNC(=O)c2ccc(CS(=O)(=O)c3ccc(Br)cc3)o2)cc1 | 4 | x | x | x
O=C(OCC1CCNCC1)c1ccc2c(c1)OCO2 | 3 | -16 | 4 | -1%
COC(=O)c1ccc(Cn2c(SCc3cccc(C)c3)nc3ccncc32)cc1 | -13 | x | x | x
OC(COC1CCCCC1)CN1CCCCC1 (centres undefined) | -18 | 41 | -72* | 0%
COc1cccc(NC(=O)CCc2c(C)nc3c4cccnc4nn3c2C)c1 | -14 | x | x | x
Cn1cnnc1SCC(=O)c1ccc(O)c(O)c1 | 39* | 2 | 35 | 0%
O=C(N/N=C/c1ccc([N+](=O)[O-])o1)c1cc2ccccc2o1 | -14 | 4 | -25 | -1%
C[C@]12C=CC(=O)C=C1[C@@H](F)C[C@@H]1[C@@H]2[C@@H](O)C[C@@]2(C)[C@H]1CC[C@]2(O)C(=O)CO | 3 | x | x | x
COC(=O)c1[nH]c2cccc(OC)c2c1NC(=O)CCN1CCN(c2ccccc2F)CC1 | x | -9 | x | 0%
CCOC(=O)c1ccc(NS(=O)(=O)c2cn(C)c(C)n2)cc1 | -7 | x | x | x
SMILES | DRD3 agonist | TSHR antag | D3 antag | B2AR arrestin
COc1ccccc1-n1c(SCC(=O)NCC2CCCO2)nc2c([nH]c3ccccc32)c1=O (centres undefined) | -19 | -7 | -57* | 3%
Cc1ccc(C)c(CN2C(=O)c3ccccc3S(=O)c3ccc(C(=O)N(C)Cc4ccccc4)cc32)c1 (centres undefined) | -10 | x | x | x
COc1ccc(-c2c(-c3ccccc3OC)sc3ccccc23)cc1C=O | -2 | -20 | -60* | 0%
COc1ccc(C)cc1N=Nc1ccc(O)c2ncccc12 | -21 | -4 | -117* | 0%
Cc1ccc(NC(=O)CCCn2c(=O)c3cccn3c3cccnc32)c(Cl)c1 | 10 | x | x | x
COc1cccc(N2CCN(Cc3ncc(-c4ccccc4)o3)CC2)c1 | 4 | -12 | -56* | 0%
O=C(CSC1=Nc2ccccc2C2CC=NN12)Nc1ccc2c(c1)OCO2 (centres undefined) | -16 | -13 | -50* | 0%
C=CCn1c(C)cc(C(=O)Cn2ncc(Cl)c(Cl)c2=O)c1C | -14 | -3 | -88* | -2%
NS(=O)(=O)c1ccc(NC(=O)C2Cc3ccccc3N2C(=O)c2ccccc2)cc1 (centres undefined) | -6 | x | x | x
COc1ccc(OC)c(CCNC(=O)c2cnn(-c3ccccc3Cl)c2C2CCN(C(=O)OC(C)(C)C)CC2)c1 | 4 | x | x | x
CCOC(=O)C1CCCN(CCC(=O)Nc2c(C(=O)OC)[nH]c3cc(OC)ccc23)C1 (centres undefined) | 5 | -3 | 0 | -1%
COc1cc(C#Cc2c(C=O)n(C)c3ccccc23)cc(OC)c1 | 50* | 13 | 81 | 0%
CCCCN(C)C(=O)c1oc2ccc(S(=O)(=O)N3CCCCCC3)cc2c1C | -6 | -14 | -75* | 0%
COc1cccc(NC(=O)c2cc3c(-c4ccc(Cl)cc4)nn(C)c3s2)c1 | -25 | x | x | x
COc1ccc(CCNc2ccncn2)cc1OC | 31* | -9 | 26 | -1%
Cc1ccc(Sc2c(O)c3ccccc3n(C)c2=O)cc1 | 1 | 9 | 13 | -1%
O=C(NCc1cccs1)C(=O)NCC(c1ccco1)N1CCN(c2ccccc2F)CC1 (centres undefined) | 73* | -6 | 22 | 0%
c1ccc(C(c2ccccc2)c2noc(CN3CCN(CC4CC4)CC3)n2)cc1 | -21 | 5 | -63* | 0%
CC(=O)Nc1ccc(NS(=O)(=O)c2c(C)nc3sccn3c2=O)cc1 | 8 | x | x | x
COc1ccc(N=Nc2ccc(O)c3ncccc23)cc1 | -23 | 20 | -76* | 0%
CC1CCN(CCCCOc2ccc(C(=O)c3ccccc3)cc2)CC1 | -15 | -4 | -75* | 1%
O=C(NCc1ccc(F)cc1)C(c1ccccc1)N(C(=O)c1csnn1)c1ccccc1 (centres undefined) | 17 | 64 | 13 | -1%
CC(C)(C)n1nnnc1C(c1cccnc1)N1CCN(C(=O)c2ccco2)CC1 (centres undefined) | -29 | 35 | -21 | -1%
c1cnc2c(C3NCCc4c3[nH]c3ccccc43)cccc2c1 (centres undefined) | -59 | 3 | -87* | 0%
CC1=C(C(=O)Nc2ccccc2)C(c2ccco2)C(C#N)=C(SCC(=O)OC(C)C)N1 (centres undefined) | 58* | -3 | 32 | 0%
SMILES | DRD3 agonist | TSHR antag | D3 antag | B2AR arrestin
Fc1ccc(CCn2c(Cn3c(-c4cnccn4)nc4ccccc43)nc3ccccc32)cc1 | -14 | x | -59* | x
CC1=C(C(=O)Nc2ccc(Cl)cc2)C(c2cccs2)n2nc(SCc3cccc(Cl)c3)nc2N1 (centres undefined) | 7 | x | x | x
O=c1cc(-c2ccccc2)nc(SCc2ccccc2)[nH]1 | 9 | 0 | -55* | 0%
COc1ccc(C(CNC(=O)Cc2ccc3ccccc3c2)N(C)C)cc1 (centres undefined) | -6 | 4 | -19 | -1%
COc1ccccc1NC(=O)Cn1c(=O)n(Cc2nc(-c3ccccc3)no2)c(=O)c2ccccc21 | -5 | x | x | x
O=C(Nc1ccccc1)c1cccc(N2CCCS2(=O)=O)c1 | -9 | x | x | x
Cc1ccccc1CNC(=O)c1ccc(Cn2c(SCc3ccccc3)nc3cccnc32)cc1 | -21 | x | x | x
CCOC(=O)c1ccc(NC(=O)C2CC(O)CN2S(=O)(=O)c2ccc(C)cc2)cc1 (centres undefined) | -18 | 0 | -54* | 3%

High-throughput results as filed in PubChem.
